Records with an inconclusive call do not appear. A call without a number means that no potency is given here. Calls of active or inactive are those of the source. Calls come from the whole dose curve; as a rule, active = well fitted curve in the direction sought with a large enough effect in the signal ratio in the repeat runs (not every such curve was filed as active); inconclusive = weak or mixed curves, or effect the other way; inactive = no such curve, though single readings can be large or run the other way; the % refers to the signal ratio.
The compounds below were run against Estrogen receptor (Homo sapiens) (UniProt P03372) (assay: qHTS assay to identify small molecule antagonists of the estrogen receptor alpha (ER-alpha) signaling pathway (AID 743069)). Conditions: HEK293 ER-alpha-UAS-bla, beta-lactamase ratio, antagonist mode; series mostly up to 69.4 µM.
Chain of Estrogen receptor (Homo sapiens) (P03372 whole entry, looked up): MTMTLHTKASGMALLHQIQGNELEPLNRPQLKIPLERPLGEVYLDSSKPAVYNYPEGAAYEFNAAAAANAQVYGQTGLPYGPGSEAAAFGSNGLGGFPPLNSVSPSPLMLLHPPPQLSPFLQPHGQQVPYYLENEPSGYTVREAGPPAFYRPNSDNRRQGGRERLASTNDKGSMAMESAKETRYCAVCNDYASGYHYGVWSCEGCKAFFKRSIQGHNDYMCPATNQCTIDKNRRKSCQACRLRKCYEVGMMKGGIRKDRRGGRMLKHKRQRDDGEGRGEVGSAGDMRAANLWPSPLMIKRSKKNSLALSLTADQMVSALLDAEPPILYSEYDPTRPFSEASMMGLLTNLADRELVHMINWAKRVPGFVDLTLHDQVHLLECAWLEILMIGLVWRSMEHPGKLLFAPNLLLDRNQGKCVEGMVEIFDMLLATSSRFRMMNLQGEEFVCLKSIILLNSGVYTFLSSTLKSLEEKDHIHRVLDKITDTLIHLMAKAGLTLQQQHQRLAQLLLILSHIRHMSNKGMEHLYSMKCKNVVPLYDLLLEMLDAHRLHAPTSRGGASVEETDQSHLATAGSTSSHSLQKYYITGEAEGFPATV
Source text: National Center for Advancing Translational Sciences [NCATS]
NIH Chemical Genomics Center [NCGC]
U.S. Environmental Protection Agency [EPA]
National Institutes of Environmental Health Sciences [NIEHS]
National Toxicology Program [NTP]
U.S. Food and Drug Administration [FDA]
Estrogen receptor (ER), a nuclear hormone receptor, plays an important role in development, metabolic homeostasis and reproduction. Two subtypes of ER, ER-alpha and ER-beta have similar expression patterns with some uniqueness in both types. Endocrine disrupting chemicals (EDCs) and their interactions with steroid hormone receptors like ER causes disruption of normal endocrine function. To identify the compounds that inhibit ER signaling, an ER-alpha-UAS-bla GripTiteTM cell line (Invitrogen, Carlsbad, CA, USA) containing a beta-lactamase reporter gene under the control of an Upstream Activator Sequence (UAS) stably integrated into HEK293 cells was used to screen the Tox21 10K compound library.
Tox21 Assay Protocol Summary:
ER-alpha-bla cells were cultured in assay medium containing 2% charcoal stripped FBS overnight in the culture flasks before the assay was performed. The cells were dispensed at 5,000 cells/5 uL of assay medium per well into black wall/clear-bottom 1536-well plates using a Multidrop Combi (ThermoFisher Scientific, Waltham, MA) dispenser. After the assay plates were incubated at a 37C and 5% CO2 for 4 hr, 23 nL of compounds dissolved in DMSO, positive controls or DMSO only was transferred to the assay plate by a Pintool station (Kalypsys, San Diego, CA), followed by addition of 1 uL of 17beta-estradiol in assay medium using a Flying Reagent Dispenser (Aurora Discovery, San Diego, CA). The plates were incubated at 37C and 5% CO2 for 18 hr. Then 1 uL of LiveBLAzerTM B/G FRET substrate was added using a Flying Reagent Dispenser, the plates were incubated at room temperature for 2 hours, and fluorescence intensity was measured by an Envision plate reader (PerkinElmer, Shelton, CT).

Compound | Potency
BrCC1CO1 (stereo not given) | inactive
O=C(Cl)OCc1ccccc1 | inactive
Cn1c(CCCC(=O)O)nc2cc(N(CCCl)CCCl)ccc21 | inactive
CC(C)(C)C(=O)Cl | inactive
CCCC[N+](=O)[O-] | inactive
O=C(CCl)NCO | inactive
CCC1(c2ccccc2)CCC(=O)NC1=O (stereo not given) | inactive
O=C(O)C(Br)(Br)Br | inactive
O=C1C2CC=CCC2C(=O)N1SC(Cl)(Cl)Cl (stereo not given) | inactive
Oc1ccc(Cc2ccc(O)cc2)cc1 | inactive
COc1ccccc1OC | inactive
CCN(CC)C1CCCCC1 | inactive
CNC(=O)Oc1ccccc1C(C)C | inactive
COc1cccc(C=O)c1 | inactive
CC(C)[N+](C)(CCC(C(N)=O)(c1ccccc1)c1ccccc1)C(C)C | inactive
CC1NCCOC1c1ccccc1 (stereo not given) | inactive
CC(=O)CN(CC(C)=O)N=O | inactive
CC[C@H](N)c1ccccc1 | inactive
CCN(CCO)CCn1c(Cc2ccccc2)nc2c1c(=O)n(C)c(=O)n2C | inactive
CS(=O)(=O)Cl | inactive

Compound | Potency
CCOC(=O)NC(C)(C)Cc1ccc(Cl)cc1 | inactive
CC1N=C(N)OC1c1ccccc1 (stereo not given) | inactive
COc1cc(CCN)cc(OC)c1OC | inactive
NNC(N)=O | inactive
CCOP(=S)(OCC)SCCl | inactive
COc1cc(CC(C)N)cc(OC)c1OC (stereo not given) | inactive
ClCOCCl | inactive
CCOP(=S)(OCC)Oc1ccc(Cl)cc1Cl | inactive
OCC(Cl)CCl (stereo not given) | inactive
CCN(CC)CCOC(=O)C(O)(c1ccccc1)c1ccccc1 | inactive
N[C@@H](Cc1ccc(Oc2cc(I)c(O)c(I)c2)c(I)c1)C(=O)O | inactive
C#CCOC(=O)/C=C(C)/C=C/CC(C)CCCC(C)C (stereo not given) | inactive
NC(=O)OCCCc1ccccc1 | inactive
C(COCC1CO1)OCC1CO1 (stereo not given) | inactive
Clc1ccc(C(Cl)(Cl)Cl)cn1 | inactive
CCOC(=O)CC(SP(=S)(OC)OC)C(=O)OCC (stereo not given) | inactive
Cc1ccc2c(c1)C1CN(C)CCC1N2 (stereo not given) | inactive
CCOC(=O)c1ncn2c1CN(C)C(=O)c1c(I)cccc1-2 | inactive
O=C(Cl)c1ccccc1 | inactive
[O-][Br+2]([O-])O | inactive

Source: PubChem BioAssay (Tox21)
